As a reminder, the AC50 is the midpoint of the concentration-response curve, whichever way the signal moves.

In PubChem BioAssay (EPA / NIEHS) one finds outcome and AC50 data, which are given here for four molecules.

Conditions in all cases: mRNA level, 48 h; actives raise or lower the signal
Read-out in assay [1]: Glutathione S-Transferase (GSTA2), GSTA2 (gene 2939)
The experiment in a line: LTEA_HepaRG_GSTA2: Life Technologies and Expression Analysis (LTEA) Assay for Glutathione S-Transferase (GSTA2) using HepaRG (AID 2283497). In outline:
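Oxidative-stress marker GSTA2 is quantified by TaqMan qRT-PCR in HepaRG cultures treated 48 h across an eight-point range to 100 uM. Expression is normalized to endogenous controls and compared with 0.5% DMSO vehicle.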

Read-out in assay [2]: Glutamate-cysteine ligase catalytic (GCLC), GCLC (gene 2729)
Kind of assay: LTEA_HepaRG_GCLC: Life Technologies and Expression Analysis (LTEA) Assay for Glutamate-cysteine ligase catalytic (GCLC) using HepaRG (AID 2283498). In outline:
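Oxidative-stress marker GCLC is measured as mRNA change in human HepaRG liver cells after 48 h chemical treatment in 0.5% DMSO, eight concentrations from 100 uM. Activity is fitted bidirectionally against vehicle.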

Read-out in assay [3]: growth arrest and DNA damage 45 (GADD45G), GADD45G (gene 10912)
Kind of assay: LTEA_HepaRG_GADD45G: Life Technologies and Expression Analysis (LTEA) Assay for growth arrest and DNA damage 45 (GADD45G) using HepaRG (AID 2283499). In outline: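 Differentiated human HepaRG cells in serum-free induction medium were exposed for 48 h to 8 half-log concentrations up to 100 uM in 0.5% DMSO, in duplicate. GADD45G mRNA was measured by TaqMan qRT-PCR, normalised to ACTB, GAPDH and POLR2A, and fitted bidirectionally against DMSO.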

Read-out in assay [4]: Glutamate-cysteine ligase regulatory (GCLM), GCLM (gene 2730)
The experiment in a line: LTEA_HepaRG_GCLM: Life Technologies and Expression Analysis (LTEA) Assay for Glutamate-cysteine ligase regulatory (GCLM) using HepaRG (AID 2283500). The essentials:
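HepaRG, 48 h dosing, 100 uM top, half-log x8, 0.5% DMSO vehicle. Readout: GCLM mRNA by TaqMan qRT-PCR, housekeeping-normalized (ACTB/GAPDH/POLR2A). Curves fit bidirectionally vs DMSO baseline.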

Read-out in assay [5]: Glutathione S-transferase M3 (GSTM3), GSTM3 (gene 2947)
Kind of assay: LTEA_HepaRG_GSTM3: Life Technologies and Expression Analysis (LTEA) Assay for Glutathione S-transferase M3 (GSTM3) using HepaRG (AID 2283501). The essentials: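 Differentiated HepaRG cells in serum-free induction medium were exposed in duplicate for 48 h to 8 half-log concentrations up to 100 uM in 0.5% DMSO. GSTM3 mRNA was measured by TaqMan qRT-PCR, normalized to ACTB/GAPDH/POLR2A, and fitted bidirectionally versus DMSO.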

Read-out in assay [6]: Heat shock 70 kDa protein 1 (HSPA1A), gene 3303
Kind of assay: LTEA_HepaRG_HSPA1A: Life Technologies and Expression Analysis (LTEA) Assay for Heat shock 70 kDa protein 1 (HSPA1A) using HepaRG (AID 2283502). The essentials:
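HepaRG, 48 h exposure, 8-pt half-log CRC from 100 uM in 0.5% DMSO, duplicates. Readout: TaqMan qRT-PCR of HSPA1A mRNA, housekeeping-normalized (ACTB/GAPDH/POLR2A). Bidirectional fit vs 0.5% DMSO baseline.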

Read-out in assay [7]: Hypoxia-inducible factor 1-alpha (Homo sapiens) (UniProt Q16665)
Kind of assay: LTEA_HepaRG_HIF1A: Life Technologies and Expression Analysis (LTEA) Assay for Hypoxia-inducible factor 1 (HIF1A) Trancription factor using HepaRG (AID 2283503). The essentials:
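Gain- or loss-of-signal HIF1A mRNA changes are fitted against a DMSO baseline. HepaRG cultures receive eight concentrations, highest 100 uM, for 48 h in serum-free induction medium with 0.5% DMSO.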

Read-out in assay [8]: 3-Hydroxy-3-Methylglutaryl-CoA Synthase 2 (HMGCS2), HMGCS2 (gene 3158)
Kind of assay: LTEA_HepaRG_HMGCS2: Life Technologies and Expression Analysis (LTEA) Assay for 3-Hydroxy-3-Methylglutaryl-CoA Synthase 2 (HMGCS2) using HepaRG (AID 2283504). The essentials: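 Differentiated human HepaRG cells were exposed in duplicate for 48 h in serum-free induction medium to eight concentrations (top 100 uM, half-log steps, 0.5% DMSO). HMGCS2 mRNA was quantified by TaqMan qRT-PCR, normalised to ACTB, GAPDH and POLR2A, then fitted bidirectionally against DMSO.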

Read-out in a further assay: HGF (gene 3082)
The experiment in a line: LTEA_HepaRG_HGF: Life Technologies and Expression Analysis (LTEA) Assay for Hepatocyte Growth Facto (HGF) using HepaRG (AID 2283505). In outline:
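Differentiated human HepaRG cells in serum-free induction medium were exposed in duplicate for 48 h to eight concentrations (top 100 uM, half-log steps, 0.5% DMSO). HGF mRNA was quantified by qRT-PCR, normalized to ACTB, GAPDH and POLR2A.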

Read-out in assay [9]: Insulin Like Growth Factor 1 (IGF1), IGF1 (gene 3479)
The experiment in a line: LTEA_HepaRG_IGF1: Life Technologies and Expression Analysis (LTEA) Assay for Insulin Like Growth Factor 1 (IGF1) using HepaRG (AID 2283506). The essentials:
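qRT-PCR readout of IGF1 mRNA, normalized to three housekeeping genes, after 48 h chemical exposure of HepaRG cells. Concentrations: 8-point half-log series, top 100 uM, 0.5% DMSO vehicle. Gain or loss fitted against DMSO baseline.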

Read-out in assay [10]: Intercellular Adhesion Molecule 1 (ICAM1), ICAM1 (gene 3383)
The experiment in a line: LTEA_HepaRG_ICAM1: Life Technologies and Expression Analysis (LTEA) Assay for Intercellular Adhesion Molecule 1 (ICAM1) using HepaRG (AID 2283507). The essentials:
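Differentiated HepaRG cells in serum-free induction medium were exposed in duplicate for 48 h to eight half-log concentrations up to 100 uM in 0.5% DMSO. Transcript levels were measured by qRT-PCR normalized to ACTB, GAPDH and POLR2A; bidirectional fits relative to DMSO.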

Read-out in assay [11]: Insulin-like growth factor-binding protein 1 (IGFBP1), IGFBP1 (gene 3484)
Kind of assay: LTEA_HepaRG_IGFBP1: Life Technologies and Expression Analysis (LTEA) Assay for Insulin-like growth factor-binding protein 1 (IGFBP1) using HepaRG (AID 2283508). In outline: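 Differentiated human HepaRG cells in serum-free induction medium were exposed in duplicate for 48 h to eight concentrations, top 100 uM with half-log dilutions, in 0.5% DMSO. Transcript levels came from qRT-PCR normalised to ACTB, GAPDH and POLR2A, fitted bidirectionally against DMSO.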

Read-out in assay [12]: Interleukin 6 (IL6), IL6 (gene 3569)
The experiment in a line: LTEA_HepaRG_IL6: Life Technologies and Expression Analysis (LTEA) Assay for Interleukin 6 (IL6) using HepaRG (AID 2283509). The essentials: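 Changes in IL6 mRNA, up or down relative to 0.5% DMSO controls, were derived from concentration-response curves in human HepaRG cells treated for 48 h at up to 100 uM, with ACTB, GAPDH and POLR2A as normalizers.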

Read-out in assay [13]: Interleukin 6 Receptor (IL6R), IL6R (gene 3570)
Kind of assay: LTEA_HepaRG_IL6R: Life Technologies and Expression Analysis (LTEA) Assay for Interleukin 6 Receptor (IL6R) using HepaRG (AID 2283510). The essentials:
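HepaRG, 48 h exposure, 8-pt half-log series, top 100 uM, 0.5% DMSO vehicle, duplicates. Read-out: TaqMan qRT-PCR of IL6R transcript, housekeeping-gene normalized. Gain or loss fitted relative to DMSO baseline.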

Read-out in assay [14]: Keratin 19 (KRT19), KRT19 (gene 3880)
The experiment in a line: LTEA_HepaRG_KRT19: Life Technologies and Expression Analysis (LTEA) Assay for Keratin 19 (KRT19) using HepaRG (AID 2283512). In outline: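 Differentiated human HepaRG cells, plated 48 h, were exposed in duplicate for 48 h in serum-free induction medium to eight half-log concentrations up to 100 uM in 0.5% DMSO. KRT19 mRNA was quantified by qRT-PCR, normalized to ACTB, GAPDH and POLR2A, and fitted bidirectionally versus DMSO.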

Read-out in assay [15]: JUN Transcription Factor, JUN (gene 3725)
Kind of assay: LTEA_HepaRG_JUN: Life Technologies and Expression Analysis (LTEA) Assay for JUN Transcription Factor using HepaRG (AID 2283513). In outline: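 HepaRG, 48 h exposure, 8-pt half-log series top 100 uM, 0.5% DMSO, duplicate. JUN mRNA by qRT-PCR (Fluidigm), housekeeping-normalized (ACTB/GAPDH/POLR2A); bidirectional curve fit vs DMSO baseline.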

Read-out in assay [16]: Lipase C (LIPC), LIPC (gene 3990)
The experiment in a line: LTEA_HepaRG_LIPC: Life Technologies and Expression Analysis (LTEA) Assay for Lipase C (LIPC) using HepaRG (AID 2283514). The essentials:
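In this multiplexed gene-expression screen, human HepaRG cultures received test chemicals for 48 h across eight concentrations with 100 uM highest, in duplicate. Values reflect LIPC mRNA induction or suppression versus DMSO vehicle, from normalized qRT-PCR.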

Read-out in assay [17]: Lipoprotein lipase (LPL), LPL (gene 4023)
The experiment in a line: LTEA_HepaRG_LPL: Life Technologies and Expression Analysis (LTEA) Assay for Lipoprotein lipase (LPL) using HepaRG (AID 2283515). In outline:
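Concentration-response testing used half-log steps from 100 uM in 0.5% DMSO on human HepaRG cells, 48 h, duplicate wells. Phenobarbital 1 mM served as induction control; LPL mRNA was normalized to ACTB, GAPDH, POLR2A.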

Read-out in assay [18]: MicroRNA 122 (MIR122), gene 406906
Kind of assay: LTEA_HepaRG_MIR122: Life Technologies and Expression Analysis (LTEA) Assay for MicroRNA 122 (MIR122) using HepaRG (AID 2283516). Also: the transcript read is the microRNA miR-122. The essentials: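 qRT-PCR read-out (TaqMan, Fluidigm array), normalized to three housekeeping genes; HepaRG cells dosed 48 h at 8 concentrations up to 100 uM in 0.5% DMSO, duplicate; gain or loss fitted against DMSO baseline.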

Read-out in assay [19]: Potassium channel subfamily K member 1 (KCNK1), KCNK1 (gene 3775)
The experiment in a line: LTEA_HepaRG_KCNK1: Life Technologies and Expression Analysis (LTEA) Assay for Potassium channel subfamily K member 1 (KCNK1) using HepaRG (AID 2283511). In outline:
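Human HepaRG cultures receive test chemicals for 48 h in 0.5% DMSO, top concentration 100 uM with half-log dilutions. Induction or suppression of KCNK1 mRNA relative to DMSO is derived by bidirectional fitting of qRT-PCR data.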

Structures are written as SMILES. Calls of active or inactive are those of the source. The calls were made as follows: active = hit-call score of the fitted dose curve at least 0.9, where 1 is the maximum; inactive = score below 0.9.

Hypoxia-inducible factor 1-alpha (Homo sapiens), sequence (Q16665 whole entry, looked up): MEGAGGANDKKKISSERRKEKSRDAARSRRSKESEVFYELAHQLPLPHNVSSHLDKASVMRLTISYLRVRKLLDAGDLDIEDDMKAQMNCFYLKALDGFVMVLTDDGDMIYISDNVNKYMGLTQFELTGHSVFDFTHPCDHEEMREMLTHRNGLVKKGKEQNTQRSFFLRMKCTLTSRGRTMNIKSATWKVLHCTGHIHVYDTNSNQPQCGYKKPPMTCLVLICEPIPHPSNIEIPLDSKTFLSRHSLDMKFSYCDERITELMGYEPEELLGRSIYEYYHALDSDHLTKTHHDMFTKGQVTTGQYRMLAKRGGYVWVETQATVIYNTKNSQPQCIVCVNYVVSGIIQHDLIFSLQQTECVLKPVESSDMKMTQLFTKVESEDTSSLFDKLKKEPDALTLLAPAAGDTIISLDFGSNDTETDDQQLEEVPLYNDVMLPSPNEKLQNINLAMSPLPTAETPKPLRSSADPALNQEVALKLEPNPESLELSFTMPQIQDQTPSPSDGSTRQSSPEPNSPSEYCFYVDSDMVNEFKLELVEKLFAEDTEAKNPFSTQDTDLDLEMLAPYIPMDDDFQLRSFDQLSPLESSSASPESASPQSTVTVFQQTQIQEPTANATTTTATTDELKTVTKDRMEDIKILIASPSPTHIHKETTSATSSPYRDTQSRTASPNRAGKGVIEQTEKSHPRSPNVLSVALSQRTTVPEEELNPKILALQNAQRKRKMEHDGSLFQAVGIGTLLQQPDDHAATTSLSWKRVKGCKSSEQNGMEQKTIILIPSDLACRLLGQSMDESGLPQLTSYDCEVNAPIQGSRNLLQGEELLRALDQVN

For the molecule `CCOCCOCCO`, the result in assay [1], in assay [2], in assay [3], in assay [4], in [5] and in assay [6] was inactive. Besides, the result (in assay [7]; in assay [8]; with HGF (gene 3082); in assay [9]; in [10]; in assay [11]) was inactive. Further, the molecule was classed as inactive in [12], in assay [13], in [14], in [15], in assay [16] and in assay [17]. The molecule was called inactive in [18].

As to `CC(=O)O[C@]1(C(C)=O)CC[C@H]2[C@@H]3C=C(Cl)C4=CC(=O)[C@@H]5C[C@@H]5[C@]4(C)[C@H]3CC[C@@]21C`, the AC50 is 15.8 µM (active) in assay [1]; 50 µM (active) in assay [3]; 83.4 µM (active) in [6]; 67.1 µM (active) in assay [8]; 50 µM (active) in [9]; 50 µM (active) in assay [11]. The AC50 is 17.9 µM (active) in assay [14] and 13.3 µM (active) in assay [17]. Also, the outcome (in assay [2]; in assay [4]; in [5]; in the assay with HGF (gene 3082); in [10]; in assay [12]) was inactive. In addition, the molecule was classed as inactive in [13], in assay [19], in [15] and in assay [16].

`C/C=C/C=C/C(=O)O`: the outcome in assay [1], in [3], in [4], in assay [5], in assay [6] and in assay [7] was inactive. The call (in assay [8]; with HGF (gene 3082); in [9]; in assay [10]; in assay [11]; in assay [12]) was inactive. Moreover, the outcome in assay [13], in assay [19], in [14], in assay [15], in [16] and in assay [17] was inactive. Also, in assay [18], the molecule was called inactive. In assay [2], the concentration at half-maximal activity (AC50) is 0.256 µM (active).

`CC(C)(C)c1ccccc1`: the molecule was classed as inactive in assay [1], in assay [2], in assay [3], in assay [4], in assay [5] and in assay [6]. The result (in assay [7]; in assay [8]; with HGF (gene 3082); in [9]; in [10]; in assay [11]) was inactive. In addition, the molecule was classed as inactive in assay [12], in [13], in [14], in assay [15], in [16] and in [17]. Besides, in assay [18], the outcome was inactive.
